According to PubChem BioAssay (NCATS):
Inconclusive results are not listed. Where a call stands in place of a potency, no number is given. Unmarked numbers belong to inactive results. Activity calls are given as the source filed them. Unless noted, calls come from the whole dose curve; as a rule, active = well fitted curve in the direction sought with a large enough effect; inconclusive = small, poorly fitted or top-dose-only effect, or another doubt; inactive = no such curve, though single readings can be large; an effect the other way counts as inactive or inconclusive. Starred links: 1 amine or outer side, 2 acyl side, 3 side chain; linkers in the order of their positions; H or OH if unused. Positions of bridges follow the written chain, without caps; N, C: chain ends. Non-standard residues stand in square brackets, D forms with d. Residues, ends and D or L forms follow the SMILES beside them. ξ: configuration not given here. *: point of attachment. X3 = C[C@@H](Oc1ccc([C@H](N[*:1])C(=O)[*:2])cc1)[C@]1(/C=C\C(=O)[*:3])CO1; d(aIle) = CC[C@H](C)[C@@H](N)C(=O)O; X2 = CC(C)[C@@H](O)C(C)C(=O)*; ξNMeF = CNC(Cc1ccccc1)C(=O)O; ξT = CC(O)C(N)C(=O)O; ξS = NC(CO)C(=O)O

Experiments:
[1] = HEK-293 Cancer Cell Toxicity qHTS against the NCATS CANVASS Library (AID 1347355); note: nearly all actives have a fitted effect of over 65% in size; note: potency is the fitted concentration of half-maximal effect; for outcome: series mostly up to about 46 µM
Outline: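 qHTS cytotoxicity: compounds tested in 11 concentrations on 1000 seeded cells per well over 72 h; bortezomib served as control; signal from CellTiter-Glo luminescence.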

[2] = KB-8-5-11 Cancer Cell Toxicity qHTS against the NCATS CANVASS Library (AID 1347364); note: nearly all actives have a fitted effect of over 75% in size; note: potency is the fitted concentration of half-maximal effect
Outline: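 Natural products were titrated in 11 points onto KB-8-5-11 cells, 500 per well, and cytotoxicity was scored from CellTiter-Glo luminescence after 72 hr culture.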

[3] = KB-3-1 Cancer Cell Toxicity qHTS against the NCATS CANVASS Library (AID 1347366); note: nearly all actives have a fitted effect of over 75% in size; note: potency is the fitted concentration of half-maximal effect
Outline: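 CellTiter-Glo luminescence measured viability after 72 h at 37C. KB-3-1 cells were seeded at 500 per well in DMEM/10% FBS.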

[4] = qHTS for Hypoxia signaling pathway (HIF-1) antagonists against the NCATS CANVASS Library (AID 1347374); note: nearly all actives have a fitted effect of over 60% in size; note: potency is the fitted concentration of half-maximal effect
Outline: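 HRE-bla ME-180 cells (2,000/well, 0.5% dialyzed FBS) were pre-incubated 5 h, then given an 11-point compound series plus CoCl2 (60 uM solution as added) for 17 h at 37C. CCF4 β-lactamase read (ex 405, em 460/530 nm) after 2 h at RT.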

[5] = qHTS assay for small molecule disruptors of mitochondrial membrane potential screened against the NCATS CANVASS Library (AID 1347389); note: nearly all actives have a fitted effect of over 60% in size; note: potency is the fitted concentration of half-maximal effect
Outline: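 Compounds tested in 11-point qHTS series on HepG2 cells for 1 hr; membrane-potential dye added for 30 min at 37C. Lower red-to-green ratio indicates loss of potential.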

[6] = qHTS for inhibitors of Wild type Zika virus screened against the NCATS CANVASS Library (AID 1347396); note: potency is the fitted concentration of half-maximal effect
Outline: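 Vero 766 cells, 1000/well, o/n attach; cpds pin-transferred (11-pt qHTS); WT Zika added; 72 h, 37C, 5% CO2; CellTiter Glo lumi. Uninfected + vehicle = 100% inhibition.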

[7] = Viability qHTS for inhibitors of the SERCaMP assay screened against the NCATS CANVASS Library (AID 1347400); note: nearly all actives have a fitted effect of over 70% in size; note: potency is the fitted concentration of half-maximal effect
Outline: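 Cytotoxicity counter-screen: ATP content (CellTiter-Glo luminescence) of SH-SY5Y-GLuc SERCaMP MJH297 cells after 48 h at 37C with compounds in an 11-point qHTS series.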

[8] = qHTS for inhibitors of Rabies Virus screened against the NCATS CANVASS Library (AID 1347402; calls by dose curve; note: series mostly up to about 46 µM)

| SMILES | Potency [1] | Potency [2] | Potency [3] | Potency [4] | Potency [5] | Potency [6] | Potency [7] | outcome [8] |
| --- | --- | --- | --- | --- | --- | --- | --- | --- |
| CO[C@@]12c3c(C)cc(O)c4c(=O)occ(c34)C(=O)[C@@H]1[C@]13COC(=O)c4c(O)cc(C)c(c41)C(=O)[C@H]2[C@@H]3OC(C)=O | inactive | inactive | inactive | inactive | 16.6 µM (active) | inactive | inactive | inactive |
| C/C1=C/[C@@H](C)[C@H](O)[C@@H](O)/C=C/CC/C=C/C(=O)O[C@@H]1[C@H](C)C(=O)CCCC1CC(=O)NC(=O)C1 | – | – | – | – | – | – | – | inactive |
| CCC(C)=C1OC(=O)[C@H](C)[C@H](O)[C@H](Cc2cccnc2)NC(=O)C(NC(=O)c2ncccc2O)C(C)OC1=O (stereo partly specified) | – | – | – | – | – | – | – | inactive |
| C=C[C@]12C=CCN3CC[C@@]4(c5ccccc5NC(=O)[C@@H]4C1)[C@@H]32 | inactive | inactive | inactive | inactive | inactive | inactive | inactive | inactive |
| C[C@]12CCC3[C@@H](CC[C@@H]4C[C@@H](O)CC[C@]34CO)[C@@]1(O)CC[C@@H]2C1=CC(=O)OC1 (stereo partly specified) | 1.87 µM (active) | 0.935 µM (active) | 1.32 µM (active) | 0.941 µM (active) | – | inactive | 1.91 µM (active) | – |
| O[C@H]1C=C[C@@]23CCN(Cc4cc5c(cc42)OCO5)[C@@H]3C1 | inactive | inactive | inactive | inactive | inactive | inactive | inactive | inactive |
| C/C=C1/CN2CC[C@@]34c5ccccc5N(C)[C@@H]3[C@@H]2C[C@@H]1[C@H]4C(=O)OC | inactive | inactive | inactive | inactive | inactive | inactive | inactive | inactive |
| C/C(=C\[C@H](C)C(=O)C[C@H](O)CC1CC(=O)NC(=O)C1)[C@@H]1OC(=O)/C=C/CC/C=C/C=C/[C@@H]1C | 0.148 µM (active) | 2.35 µM (active) | 1.48 µM (active) | 0.0375 µM (active) | inactive | inactive | 0.538 µM (active) | – |
| C[C@]12CC(O)C3[C@@H](CCC4C[C@@H](O)CC[C@@]43CO)[C@@]1(O)CC[C@@H]2C1=CC(=O)OC1 (stereo partly specified) | 13.2 µM (active) | 18.7 µM (active) | 26.4 µM (active) | 9.41 µM (active) | inactive | inactive | 13.5 µM (active) | – |
| CO[C@H]([C@@H](C)[C@H]1O[C@]1(C)C[C@H](C)/C=C/C=C(\C)[C@H]1O[C@@H](CC(=O)O)CC[C@@H]1C)[C@@H](C)O | 0.0209 µM (active) | 0.0264 µM (active) | 0.0264 µM (active) | – | inactive | – | 0.048 µM (active) | inactive |
| CCCC[C@@H](C)/C=C1/CN2CCC[C@H]2[C@@](C)(O)[C@@H]1O | inactive | inactive | inactive | inactive | inactive | inactive | inactive | inactive |
| CO[C@@H](/C=C/CC/C=C/C(=O)O)[C@@H](O)[C@H](C)/C=C(\C)[C@H](O)[C@H](C)C(=O)CCCC1CC(=O)NC(=O)C1 | inactive | inactive | inactive | inactive | inactive | inactive | inactive | inactive |
| C=C(C)[C@H]1C(=O)c2c3c(cc4c5c(n1c24)[C@@]1(C)[C@@H](CC[C@H]2[C@](C)(/C=C/C=C(\C)C(=O)O)[C@@H](O)CC[C@@]21C)C5)C1=CC(C)(C)OC(C)(C)[C@H]1[C@@H]3O | – | – | 16.6 µM (active) | 6.66 µM (active) | 16.6 µM (active) | – | – | – |
| CC[C@H]1CN2CCc3c([nH]c4cccc(OC)c34)[C@@H]2C[C@@H]1/C(=C\OC)C(=O)OC | 23.5 µM (active) | inactive | inactive | inactive | – | inactive | inactive | – |
| CO[C@H]1[C@H](O[C@H]2CC[C@]3(C=O)[C@H]4CC[C@]5(C)[C@@H](C6=CC(=O)OC6)CC[C@]5(O)[C@@H]4CC[C@]3(O)C2)O[C@H](C)[C@H](O)[C@@H]1OC | 0.105 µM (active) | 0.132 µM (active) | 0.235 µM (active) | 0.0838 µM (active) | inactive | inactive | 0.303 µM (active) | – |
| CCCC[C@@H]1CC[C@H]2CCCC(CCCO)N12 (stereo partly specified) | inactive | inactive | inactive | inactive | inactive | inactive | inactive | inactive |

| SMILES | Potency [1] | Potency [2] | Potency [3] | Potency [4] | Potency [5] | Potency [6] | Potency [7] | outcome [8] |
| --- | --- | --- | --- | --- | --- | --- | --- | --- |
| C=C[C@H]1CN2CCc3c([nH]c4cccc(OC)c34)[C@@H]2C[C@@H]1/C(=C\OC)C(=O)OC | 18.7 µM (active) | inactive | – | inactive | – | inactive | inactive | – |
| CC[C@@H]1CN2CCC3(Nc4cccc(OC)c4C3=O)[C@@H]2C[C@@H]1/C(=C\OC)C(=O)OC (stereo partly specified) | inactive | inactive | inactive | inactive | inactive | inactive | inactive | inactive |
| COC1C(O)C(C)OC(OC2C(Oc3cccc4c(O)c5c(=O)oc6ccc(C)c7c(=O)oc(c34)c5c67)OC(C)C(O)C2O)C1O (stereo unspecified) | 14.8 µM (active) | – | – | – | – | inactive | 34 µM (active) | inactive |
| CO[C@H]1C[C@H](O[C@H]2[C@@H](O)C[C@H](O[C@H]3CC[C@]4(C=O)[C@H]5CC[C@]6(C)C(C7=CC(=O)OC7)CC[C@]6(O)[C@@H]5CC[C@]4(O)C3)O[C@@H]2C)O[C@H](C)[C@H]1O[C@H]1C[C@@H](OC)[C@@H](O[C@@H]2O[C@H](CO)[C@@H](O)[C@H](O)[C@H]2O)[C@@H](C)O1 (stereo partly specified) | 0.118 µM (active) | 0.166 µM (active) | 0.187 µM (active) | 0.118 µM (active) | inactive | inactive | 0.135 µM (active) | – |
| CC[C@]12C=CCN3CC[C@]4(C(=C(C(=O)OC)C1)Nc1ccccc14)[C@@H]32 | – | inactive | inactive | inactive | inactive | inactive | – | inactive |
| C/C=C1/CN2C3CC1C1=CCC(=O)N4c5ccccc5[C@@]3(C[C@@H]2C2=C[C@H]3C5CC6N(CC[C@@]67c6ccccc6N(C2=O)[C@@H]37)C/C5=C/C)[C@H]14 (stereo partly specified) | 7.43 µM (active) | 16.6 µM (active) | – | – | inactive | – | 42.8 µM (active) | – |
| CC[C@H](C)[C@H]1NC(=O)[C@@H](NC(=O)C(C)[C@H](O)C(C)C)[C@@H](C)OC(=O)C2COC(=O)CNC(=O)/C=C\[C@]3(CO3)[C@@H](C)Oc3ccc(cc3)[C@H](NC1=O)C(=O)N(C)C(Cc1ccccc1)C(=O)NC(C(C)O)C(=O)N2 (stereo partly specified) (X2-T[d(aIle)][X3][ξNMeF][ξT][ξS]; ester 1-C; linker 3-6 via G) | inactive | inactive | inactive | inactive | inactive | inactive | inactive | inactive |
| CCCCC1CC[C@H]2CCCC(CCC)N12 (stereo partly specified) | inactive | inactive | inactive | inactive | inactive | inactive | inactive | inactive |
| CC[C@@H]1CN2CCc3c([nH]c4cccc(OC)c34)[C@@H]2C[C@@H]1/C(=C\OC)C(=O)OC | 18.7 µM (active) | – | – | inactive | 4.67 µM (active) | inactive | inactive | inactive |
| C1=C2CCCN[C@H]2C2CC1[C@H]1CCCCN1C2 (stereo partly specified) | inactive | inactive | inactive | inactive | inactive | inactive | – | inactive |
| C/C=C/[C@@H]1[C@H]2C[C@@H](C)CC[C@@H]2C(C)=C[C@H]1C(=O)c1c(O)c(-c2ccc(O)cc2)c[nH]c1=O | – | 20.9 µM (active) | 18.7 µM (active) | 23.6 µM (active) | 14.8 µM (active) | – | inactive | – |
| CC(C)CC1C(=O)O[C@H](C(C)C)C(=O)N(C)C(CC(C)C)C(=O)O[C@@H](C(C)C)C(=O)N(C)C(CC(C)C)C(=O)O[C@H](C(C)C)C(=O)N(C)C(CC(C)C)C(=O)O[C@@H](C(C)C)C(=O)N1C (stereo partly specified) | 2.35 µM (active) | 9.35 µM (active) | 9.35 µM (active) | – | 7.41 µM (active) | 14.7 µM (active) | 42.8 µM (active) | inactive |
| C[N+](C)(C)CCc1c[nH]c2ccccc12 | inactive | inactive | inactive | inactive | inactive | inactive | inactive | inactive |
| C=CC(C)(C)[C@@]12C[C@H]3C(=O)N/C(=C/c4cnc[nH]4)C(=O)N3[C@@H]1Nc1ccccc12 | – | inactive | inactive | inactive | inactive | inactive | inactive | inactive |
| C/C=C(\C)C(=O)O[C@@H]1[C@@H](O)[C@@H]2O[C@H]3[C@H](O[C@@H](CCCCC)CCCCCCC(=O)CCC(=O)OC[C@@H](O2)[C@H]1OC(=O)/C=C/c1ccccc1)O[C@H](C)[C@H](OC(C)=O)[C@@H]3O | 0.118 µM (active) | 1.48 µM (active) | 0.118 µM (active) | – | 16.6 µM (active) | inactive | – | – |
| C/C=C1/CN2CC[C@]34C(=C(C(=O)OC)[C@H]1C[C@H]23)Nc1ccccc14 | inactive | – | inactive | inactive | inactive | inactive | – | inactive |
